Hits are enriched below; roughly 9% of the tested compounds scored in any of these assays.
HPGD inh: HPGD (human) dehydrogenase inhibition; P15428; purified HPGD, NADH fluorescence kinetic, PGE2 substrate; Potency, µM, without a hit: top-dose activity change, negative = inhibition, actives largely listed as inhibitors; actives 4.3% (n = 150,000); active = well fitted inhibition curve with a large enough effect, not every such curve was filed as active; inconclusive = small, poorly fitted or top-dose-only effect, or another doubt; inactive = no such curve, though single readings can be large or run the other way; also: % is scaled to controls: 0 for no effect and ±100 for the full control effect
Target sequence (P15428 whole entry, looked up): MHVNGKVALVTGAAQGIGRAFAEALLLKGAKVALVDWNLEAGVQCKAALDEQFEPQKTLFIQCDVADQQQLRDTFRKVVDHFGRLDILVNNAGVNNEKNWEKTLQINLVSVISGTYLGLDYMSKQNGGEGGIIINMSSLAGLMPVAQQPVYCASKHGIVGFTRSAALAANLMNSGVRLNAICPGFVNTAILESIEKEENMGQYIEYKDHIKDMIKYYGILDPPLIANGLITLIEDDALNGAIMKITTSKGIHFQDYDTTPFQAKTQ
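20 nM HPGD preincubated 15 min at room temperature with compound in 50 mM Tris-HCl pH 8, 0.01% Tween 20. Started with 1 mM NAD+ and 30 uM prostaglandin E2; NADH fluorescence (360/450 nm) read 5 times over 30-s intervals, last minus first.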
ALDH1A1 inh: ALDH1A1 (human) enzyme inhibition; actives 7.3% (n = 220,000); Potency, µM (doses to about 75.3 µM), for inactives: at the highest dose activity, negative = inhibition, most hits filed as inhibitors; Purified ALDH1A1, NADH fluorescence, propionaldehyde substrate; P00352; AID 1030; active = well fitted inhibition curve with a large enough effect, not every such curve was filed as active; inconclusive = small, poorly fitted or top-dose-only effect, or another doubt; inactive = no such curve, though single readings can be large or run the other way;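 also: plate controls were no enzyme wells and a reference inhibitor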
Target sequence (P00352 whole entry, looked up): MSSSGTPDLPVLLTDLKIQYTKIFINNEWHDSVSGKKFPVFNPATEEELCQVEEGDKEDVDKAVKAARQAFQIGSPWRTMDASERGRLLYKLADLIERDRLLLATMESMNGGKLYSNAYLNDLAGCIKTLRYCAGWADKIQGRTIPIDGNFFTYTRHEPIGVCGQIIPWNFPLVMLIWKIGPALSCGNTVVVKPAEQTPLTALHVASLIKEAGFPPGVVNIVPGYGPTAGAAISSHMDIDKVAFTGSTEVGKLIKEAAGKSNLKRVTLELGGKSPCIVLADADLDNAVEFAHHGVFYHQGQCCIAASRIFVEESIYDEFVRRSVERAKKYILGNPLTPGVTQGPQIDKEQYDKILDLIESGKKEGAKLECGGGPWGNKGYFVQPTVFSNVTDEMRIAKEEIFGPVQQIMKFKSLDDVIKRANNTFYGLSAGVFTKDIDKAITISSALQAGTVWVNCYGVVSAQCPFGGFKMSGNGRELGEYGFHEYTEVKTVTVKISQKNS
LMNA splice mod: LMNA splicing modulation; HeLa LMNA splicing GFP/RFP minigene ratio, 48 h; Potency, µM (doses to about 46.1 µM), without a hit: at the top dose ratio change, negative = inhibition, most hits filed as inhibitors; actives 0.01% (n = 200,000); AID 1487; active = well fitted inhibition curve with a large enough effect in the signal ratio, with a control signal flat, not every such curve was filed as active; inconclusive = small, poorly fitted or top-dose-only effect, or effect the other way, or a change in a side signal; the % refers to the signal ratio; also: % is scaled to controls: 0 for no effect and ±100 for the full control effect
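S3 HeLa cells stably expressing lamin A-EGFP splicing minigene plus DsRed2, 600 cells/well, 48 h compound exposure at 37C. Laser-scanning cytometry; analysed as GFP (500-530 nm)/RFP (575-640 nm) total intensity ratio; 0.5% DMSO vehicle.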
HTT cytoprotect: Huntington cell model cytoprotection by ATP luminescence; Potency, µM (titrated, usually from 56.4 µM), inactives show cytoprotection (ATP increase), hits mostly activators; actives 0.14% (n = 230,000); AID 1471; PC12 HTT-Q103 induced, cytoprotection, ATP luminescence, 40 h; also: % of control where 0% means no effect; nearly all actives have a fitted effect of over 45% in size
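Readout: ATPlite luminescence (ATP level). Model: stable PC12, inducible Htt exon1 Q103-GFP. Inducer: tebufenozide, 100 nM final. Compounds: dose series. No G418 in medium.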
Luc counter: Kinase-Glo luciferase inhibition (counter-screen); Kinase-Glo luciferase, ATP luminescence, 8 min; Potency, µM (top dose mostly 38.3 µM), without a hit: at the top dose activity change, negative = inhibition, hits mostly inhibitors; actives 0.28% (n = 200,000); also: % is scaled to controls: 0 for no effect and ±100 for the full control effect; nearly all actives have a fitted effect of over 60% in size
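Substrate mix (final 50 mM imidazole pH 7.2, 50 mM KCl, 7 mM MgCl2, 10 uM ATP, 0.01% Tween 20, 0.05% BSA) plus pin-tool compound, then Kinase-Glo detection mix; 8 min ambient, luminescence read.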
HTT aggregate: reduces HttQ103-GFP aggregates in PC12 cells; PC12 HttQ103-GFP aggregates, Acumen cytometry, 40 h; Potency, µM (titrated, usually from 46.1 µM), without a hit: top-dose activity change, negative = inhibition, hits mostly inhibitors; actives 1.1% (n = 220,000); AID 1688; also: % is scaled to controls: 0 for no effect and ±100 for the full control effect; nearly all actives have a fitted effect of over 60% in size
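Using laser scanning cytometry, GFP-positive aggregates were counted after lysis of PC12 cells induced with 100 nM tebufenozide to express HTT exon 1 Q103–GFP. Compounds were tested in titration.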
The depositor's hits bear a star; ? = inconclusive; · = no result given; ! = a repeat was not active; [ ] = another dose, or the depositor's remark. Unless noted, calls follow the shape of the dose curve; as a rule, active = well fitted curve in the direction sought with a large enough effect; inconclusive = small, poorly fitted or top-dose-only effect, or another doubt; inactive = no such curve, though single readings can be large; an effect the other way counts as inactive or inconclusive. Potency is read from the fitted curve at half-maximal effect.

SMILES	HPGD inh	ALDH1A1 inh	LMNA splice mod	HTT cytoprotect	Luc counter	HTT aggregate
O=C(O)C1CC=CCC1C(=O)Nc1cccc(Cl)c1 (configuration not stated)	-29.4%	17.8µM*	4.4%	-6.6%	1.4%	26.6%[9.22 µM]
CCOc1ccc(N/C=C/C(=O)c2ccccc2)c([N+](=O)[O-])c1	-16.9%	99.5%	-6.2%	-55.2%[10 µM]	11.2µM*	?
COc1ccc(OC)c(-c2nc3c(C)n[nH]c(=O)c3[nH]2)c1	-28.0%	-6.2%	?	-24.1%[10 µM]	0.5%	12.6µM*
CC(Sc1nnc(-c2ccccc2)c(-c2ccccc2)n1)C(=O)N1CCc2ccccc21 (configuration not stated)	·	7.08µM*	-22.5%	17.3%[10 µM]	·	2.2%
COc1ccc(C2=NOC(CN3C(=O)c4ccccc4S3(=O)=O)C2)cc1 (configuration not stated)	25.1µM*	?	8.9%	-56.7%	-5.5%	10.3%
COc1ccc(OC)c(C2NC(=S)NC(C)=C2C(=O)Nc2ccccn2)c1 (configuration not stated)	·	-3.6%	7.4%[46 µM]	-0.3%[10 µM]	3.8%	0.8%[9.22 µM]
CC1CCN(Cc2nnnn2-c2cccc([N+](=O)[O-])c2)CC1	-11.7%	-4.1%	0.4%	0.1%[10 µM]	2.7%	-1.6%
CC(C)NS(=O)(=O)c1ccc(OCC(=O)Nc2ccc3c(c2)OCO3)cc1	·	?	·	-34.9%	-0.5%	-3.5%
NC(=O)c1ccccc1N/C=C/C(=O)c1ccc(Cl)cc1Cl	12.6µM*	?	-11.2%	-87.3%	11.2µM*	?
c1ccc(OCCCc2nc(-c3cccnc3)no2)cc1	6.6%	-1.6%	14.4%	-4.3%	-2.1%	0.0%
N#C/C(=C\c1ccc(N2CCOCC2)o1)C(=O)NCCc1ccccc1	·	?	7.5%[46 µM]	10.2%[10 µM]	3.7%	3.6%[9.22 µM]
CC1(C)CC(=O)C2=C(C1)Nc1ccccc1NC2	·	-8.9%	3.9%[9.22 µM]	-5.9%	4.5%	16.6%
Cc1cccc(C(=O)NC(NC(=S)Nc2ccc(S(N)(=O)=O)cc2)C(Cl)(Cl)Cl)c1 (configuration not stated)	?	-9.1%	?	27.2%[10 µM]	10.8%	4.5%
Cc1cc2oc(C(=O)Nc3ccc(S(=O)(=O)Nc4onc(C)c4C)cc3)cc(=O)c2cc1Cl	·	·	·	-14.5%[10 µM]	·	-30.8%[9.22 µM]
CCOC(=O)c1ccc(NC(=O)CC2C(=O)OCCN2CC)cc1 (configuration not stated)	·	1.41µM*	-21.5%[46 µM]	·	-3.5%	6.3%
Cc1ccc(NC(=O)CSc2ncnc3c2sc2ccccc23)cc1C	·	·	-5.9%[46 µM]	·	·	·
CC1=Nc2ccccc2N=C(NC(=O)CN2CCN(c3ccccc3)CC2)C1c1ccccc1 (configuration not stated)	·	0.891µM*	·	14.5%[10 µM]	·	-5.5%[9.22 µM]
COCCN(C)Cc1cn(-c2ccc(F)cc2F)nc1-c1ccccc1C	·	25.1µM*	·	11.1%[10 µM]	-2.5%	?
CS(=O)(=O)CCC(C(=O)OCC(=O)c1ccc(Cl)cc1)N1C(=O)c2ccccc2C1=O (configuration not stated)	-9.0%	0.6%	-2.5%	19.6%[10 µM]	-2.4%	-4.2%
CC(C)(C)NC(=S)NNC(=O)c1ccncc1	12.6µM*	9.0%	4.8%	·	3.2%	-5.1%
O=S(=O)(c1ccccc1)c1ncc(C(F)(F)F)cc1Cl	·	10µM*	?	5.6%[10 µM]	6.4%	?
CCN(CC#CCC1(O)c2ccccc2-c2ccccc21)CCO	-10.8%	-4.6%	1.1%	8.8%	-5.2%	-6.2%
CCCCn1c(SCN2C(=O)c3ccccc3C2=O)nc2cc(S(N)(=O)=O)ccc21	-14.1%	28.2µM*	4.3%	-1.3%[10 µM]	12.1%	-10.3%
COc1cccc(-c2csc(N3CCN(C(=S)Nc4ccccc4)CC3)n2)c1	-11.7%	0.7%	18.9%[0.0737 µM]	3.3%	0.4%	-9.1%
O=S(=O)(c1ccccc1)c1ncc(C(F)(F)F)cc1O	·	?	7.7%[46 µM]	-30.0%	2.7%	-4.7%
SMILES	HPGD inh	ALDH1A1 inh	LMNA splice mod	HTT cytoprotect	Luc counter	HTT aggregate
COc1cc(/C=C2/C(=O)NN(c3cccc(F)c3)C2=O)ccc1OC(=O)c1ccco1	3.98µM*	22.4µM*	-10.7%	7.2%[10 µM]	-1.4%	8.3%
CCOc1ccc(-c2c(C#N)c(N)nc3sc(C(=O)c4ccccc4)c(N)c23)cc1	·	·	·	9.3%[10 µM]	·	-6.3%[9.22 µM]
O=C(CSc1ccc(-c2ccccn2)nn1)N1CCc2ccccc21	·	17.8µM*	?	-65.9%	-1.3%	?
Cc1cc(O)c2ccccc2c1O	·	·	?	-366.1%	·	?
COc1ccc(-n2c(=S)[nH]c3cc(C(=O)NC4CCCCC4)ccc3c2=O)c(OC)c1	·	0.1µM*	·	-88.3%	-2.3%	-18.2%
CCCOC(=O)COC(=O)c1ccccc1NC(=O)c1ccccc1	-21.5%	?	1.0%	8.8%[10 µM]	2.2%	19.1%
O=C(NC(=S)Nc1ccc(S(=O)(=O)Nc2ccccc2)cc1)C1CC1	·	22.4µM*	9.6%[46 µM]	-4.8%[10 µM]	0.1%	-13.3%
CC(=O)Nc1ccc2nc(-c3ccccn3)[nH]c2c1	?	?	16.9%	-81.7%	11.2µM*	-3.6%
COc1cccc(/C=N/NC(=S)Nc2cccnc2)c1	·	5.1%	·	-7.5%	0.6%	12.3%
Fc1cc(F)c(C2SCCN2C(=S)Nc2cccc(C(F)(F)F)c2)c(F)c1 (configuration not stated)	·	14.1µM*	·	13.6%[10 µM]	·	13.8%[9.22 µM]
Clc1cccc(-c2nc(-c3ccccn3)no2)c1	2.6%	4.6%	1.1%	-124.2%[10 µM]	?	-17.3%
CCOc1ccc(N(CC(=O)N2CCc3ccccc32)S(=O)(=O)c2c(C)noc2C)cc1	-7.0%	-1.9%	-12.0%	-5.0%	3.1%	-1.2%
Cc1ccc(S(=O)(=O)Nc2ccccc2CNc2ncc(Br)cc2Br)cc1	-18.0%	?	?	-9.9%[10 µM]	0.3%	4.4%
CCN1CCN(C(=S)NC(CC(=O)c2ccccc2)c2ccccc2)CC1 (configuration not stated)	·	-3.5%	·	19.6%[10 µM]	·	-0.3%[9.22 µM]
Cc1cccc(C(=O)Nc2scc(CC(C)C)c2C(=O)O)c1	15.8µM*	?	?	42.1%[10 µM]	1.0%	-3.1%
Cc1cc(N2CCN(c3cccc(C)c3C)CC2)nc(-c2ccccc2)n1	-6.7%	0.2%	?	3.1%[10 µM]	0.3%	-2.7%
Cc1ccc2c(c1)C(=O)c1ccccc1CS2=O (configuration not stated)	-22.6%	2.51µM*	0.3%	·	-1.4%	3.1%
Cn1c(N)c(C(=O)COC(=O)c2cccs2)c(=O)n(C)c1=O	-11.0%	14.1µM*	6.6%	17.9%[10 µM]	0.0%	-19.2%
CCN(CC)P(=O)(Nc1ccc(C)cc1Br)c1ccc(N(C)C)cc1NC(=O)c1ccco1 (configuration not stated)	·	?	-10.2%[46 µM]	25.1%	-2.9%	35.5µM*

Screening data from PubChem BioAssay.
